Reference: the supplement of paper PMC10849652
The full data set covers some 7,900 targets. This sample favours those with a hit. About 0.6% of all pairs of compound and target were hits. Unmarked numbers belong to inactive results.

How the values were obtained:
Test in all cases: log2 fold change, soluble protein after heating vs DMSO (PISA); higher = thermal stabilisation; K562 cells, 10 uM, 30 min; active = over 0.2 and 3.5 SD of the protein, either way, in both replicates (recomputed)
bafetinib = compound: Cc1ccc(NC(=O)c2ccc(CN3CC[C@H](N(C)C)C3)c(C(F)(F)F)c2)cc1Nc1nccc(-c2cncnc2)n1 [bafetinib]
Procedure, shortened: (§1)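 K562 cells at 2×10^6 cells/mL were given 10 μM compound for 30 min. Aliquots then went through 3 min of heating across 48°C-58°C, were pooled, and were extracted in PBS with 0.5% NP-40 at 4°C, and the supernatant after 21,000xg for 90 min was quantified by TMTpro 16plex LC-MS/MS with channel sums equalised. Thermal stability relative to control samples, from duplicates, is given as log2 fold change.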

[1] = compound: Cc1cccc(CC(=O)N2CCc3c2ccc(-c2cn(C)c4ncnc(N)c24)c3F)n1
Procedure, shortened: as §1

nilotinib = compound: Cc1cn(-c2cc(NC(=O)c3ccc(C)c(Nc4nccc(-c5cccnc5)n4)c3)cc(C(F)(F)F)c2)cn1 [nilotinib]
Procedure, shortened: as §1

[2] = compound: Cc1nc(Nc2n[nH]c3c2CN(C(=O)N[C@H](CN(C)C)c2ccccc2)C3(C)C)c2sccc2n1
Procedure, shortened: as §1

dasatinib = compound: Cc1nc(Nc2ncc(C(=O)Nc3c(C)cccc3Cl)s2)cc(N2CCN(CCO)CC2)n1 [dasatinib]
Procedure, shortened: as §1

[3] = compound: Cc1ncc(-c2ccnc(Nc3ccc(S(C)(=O)=O)cc3)n2)n1C(C)C
Procedure, shortened: as §1

[4] = compound: Cn1cc(-c2ccc3c(c2)CCN3C(=O)Cc2cccc(C(F)(F)F)c2)c2c(N)ncnc21
Procedure, shortened: as §1

[5] = compound: Cn1cc(-c2ccc3nnc(C(F)(F)c4ccc5ncccc5c4)n3n2)cn1
Procedure, shortened: as §1

tipifarnib = compound: Cn1cncc1[C@@](N)(c1ccc(Cl)cc1)c1ccc2c(c1)c(-c1cccc(Cl)c1)cc(=O)n2C [tipifarnib]
Procedure, shortened: as §1

mubritinib = compound: FC(F)(F)c1ccc(/C=C/c2nc(COc3ccc(CCCCn4ccnn4)cc3)co2)cc1 [mubritinib]
Procedure, shortened: as §1

[6] = compound: NC(=O)Nc1cc(-c2cccc(F)c2)sc1C(=O)N[C@H]1CCCNC1
Procedure, shortened: as §1

[7] = compound: NC(=O)c1cnc(N[C@@H]2CCCC[C@@H]2N)nc1Nc1cccc(-n2nccn2)c1
Procedure, shortened: as §1

[8] = compound: NC1(c2ccc(-c3nc4ccn5c(=O)[nH]nc5c4cc3-c3ccccc3)cc2)CCC1
Procedure, shortened: as §1

[9] = compound: NCC(=O)Nc1ccc(-n2nc(C(F)(F)F)cc2-c2ccc3c(ccc4ccccc43)c2)cc1
Procedure, shortened: as §1

entinostat = compound: Nc1ccccc1NC(=O)c1ccc(CNC(=O)OCc2cccnc2)cc1 [entinostat]
Procedure, shortened: as §1

vorinostat = compound: O=C(CCCCCCC(=O)Nc1ccccc1)NO [vorinostat]
Procedure, shortened: as §1

citarinostat = compound: O=C(CCCCCCNC(=O)c1cnc(N(c2ccccc2)c2ccccc2Cl)nc1)NO [citarinostat]
Procedure, shortened: as §1

silmitasertib = compound: O=C(O)c1ccc2c(c1)nc(Nc1cccc(Cl)c1)c1ccncc12 [silmitasertib]
Procedure, shortened: as §1

[10] = compound: O=C1NC(=O)C(c2cnc3ccccn23)=C1c1cn2c3c(cc(F)cc13)CN(C(=O)N1CCCCC1)CC2
Procedure, shortened: as §1

[11] = compound: c1cc(OCCN2CCCCC2)cc(-c2n[nH]c3ccc(-c4nnc[nH]4)cc23)c1
Procedure, shortened: as §1

Chain of UniProt Q9Y5J6 (Q9Y5J6 whole entry, looked up): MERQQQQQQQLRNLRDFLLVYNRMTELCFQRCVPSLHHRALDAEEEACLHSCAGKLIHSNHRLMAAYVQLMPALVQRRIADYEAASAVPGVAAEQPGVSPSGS
Chain of UniProt Q86UE8 (Q86UE8 whole entry, looked up): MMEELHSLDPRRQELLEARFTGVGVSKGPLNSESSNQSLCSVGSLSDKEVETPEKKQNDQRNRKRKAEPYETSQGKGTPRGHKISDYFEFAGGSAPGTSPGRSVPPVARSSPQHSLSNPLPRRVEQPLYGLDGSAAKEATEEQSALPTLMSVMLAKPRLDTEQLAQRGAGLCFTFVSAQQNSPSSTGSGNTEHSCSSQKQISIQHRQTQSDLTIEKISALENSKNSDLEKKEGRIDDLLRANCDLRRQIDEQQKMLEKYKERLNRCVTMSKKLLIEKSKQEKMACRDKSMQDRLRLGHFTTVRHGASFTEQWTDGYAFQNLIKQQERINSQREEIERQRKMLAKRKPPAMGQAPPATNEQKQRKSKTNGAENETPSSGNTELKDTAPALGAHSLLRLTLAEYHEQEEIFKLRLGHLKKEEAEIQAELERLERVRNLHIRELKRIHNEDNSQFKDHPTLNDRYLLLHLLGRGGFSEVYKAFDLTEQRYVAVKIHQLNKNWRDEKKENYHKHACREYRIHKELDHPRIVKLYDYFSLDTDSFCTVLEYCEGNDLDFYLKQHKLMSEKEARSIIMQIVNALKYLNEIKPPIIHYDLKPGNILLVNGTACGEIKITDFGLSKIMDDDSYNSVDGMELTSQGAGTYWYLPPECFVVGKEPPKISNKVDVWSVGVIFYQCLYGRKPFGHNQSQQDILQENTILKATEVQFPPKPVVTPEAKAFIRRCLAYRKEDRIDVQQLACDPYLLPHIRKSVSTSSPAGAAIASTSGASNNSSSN
Chain of UniProt P50225 (P50225 whole entry, looked up): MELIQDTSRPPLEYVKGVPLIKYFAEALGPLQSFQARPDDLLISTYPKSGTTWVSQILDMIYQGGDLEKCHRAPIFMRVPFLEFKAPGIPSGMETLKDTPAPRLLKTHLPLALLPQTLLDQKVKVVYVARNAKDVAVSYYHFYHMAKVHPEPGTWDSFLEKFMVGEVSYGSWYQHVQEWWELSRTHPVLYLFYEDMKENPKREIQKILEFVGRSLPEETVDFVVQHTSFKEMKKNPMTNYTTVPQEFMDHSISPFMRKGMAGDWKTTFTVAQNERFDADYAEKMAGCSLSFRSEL
Chain of UniProt Q9UNH7 (Q9UNH7 whole entry, looked up): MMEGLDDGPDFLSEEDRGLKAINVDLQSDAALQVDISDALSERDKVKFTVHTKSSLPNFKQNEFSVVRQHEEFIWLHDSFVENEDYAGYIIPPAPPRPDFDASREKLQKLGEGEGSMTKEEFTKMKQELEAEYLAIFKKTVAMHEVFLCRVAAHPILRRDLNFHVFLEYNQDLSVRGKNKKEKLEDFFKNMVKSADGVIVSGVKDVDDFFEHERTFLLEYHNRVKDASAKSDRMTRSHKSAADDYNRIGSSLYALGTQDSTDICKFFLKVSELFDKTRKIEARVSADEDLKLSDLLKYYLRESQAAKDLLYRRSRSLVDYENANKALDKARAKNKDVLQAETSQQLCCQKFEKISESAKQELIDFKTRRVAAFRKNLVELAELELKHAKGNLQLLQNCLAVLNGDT
Chain of UniProt P04920 (P04920 whole entry, looked up): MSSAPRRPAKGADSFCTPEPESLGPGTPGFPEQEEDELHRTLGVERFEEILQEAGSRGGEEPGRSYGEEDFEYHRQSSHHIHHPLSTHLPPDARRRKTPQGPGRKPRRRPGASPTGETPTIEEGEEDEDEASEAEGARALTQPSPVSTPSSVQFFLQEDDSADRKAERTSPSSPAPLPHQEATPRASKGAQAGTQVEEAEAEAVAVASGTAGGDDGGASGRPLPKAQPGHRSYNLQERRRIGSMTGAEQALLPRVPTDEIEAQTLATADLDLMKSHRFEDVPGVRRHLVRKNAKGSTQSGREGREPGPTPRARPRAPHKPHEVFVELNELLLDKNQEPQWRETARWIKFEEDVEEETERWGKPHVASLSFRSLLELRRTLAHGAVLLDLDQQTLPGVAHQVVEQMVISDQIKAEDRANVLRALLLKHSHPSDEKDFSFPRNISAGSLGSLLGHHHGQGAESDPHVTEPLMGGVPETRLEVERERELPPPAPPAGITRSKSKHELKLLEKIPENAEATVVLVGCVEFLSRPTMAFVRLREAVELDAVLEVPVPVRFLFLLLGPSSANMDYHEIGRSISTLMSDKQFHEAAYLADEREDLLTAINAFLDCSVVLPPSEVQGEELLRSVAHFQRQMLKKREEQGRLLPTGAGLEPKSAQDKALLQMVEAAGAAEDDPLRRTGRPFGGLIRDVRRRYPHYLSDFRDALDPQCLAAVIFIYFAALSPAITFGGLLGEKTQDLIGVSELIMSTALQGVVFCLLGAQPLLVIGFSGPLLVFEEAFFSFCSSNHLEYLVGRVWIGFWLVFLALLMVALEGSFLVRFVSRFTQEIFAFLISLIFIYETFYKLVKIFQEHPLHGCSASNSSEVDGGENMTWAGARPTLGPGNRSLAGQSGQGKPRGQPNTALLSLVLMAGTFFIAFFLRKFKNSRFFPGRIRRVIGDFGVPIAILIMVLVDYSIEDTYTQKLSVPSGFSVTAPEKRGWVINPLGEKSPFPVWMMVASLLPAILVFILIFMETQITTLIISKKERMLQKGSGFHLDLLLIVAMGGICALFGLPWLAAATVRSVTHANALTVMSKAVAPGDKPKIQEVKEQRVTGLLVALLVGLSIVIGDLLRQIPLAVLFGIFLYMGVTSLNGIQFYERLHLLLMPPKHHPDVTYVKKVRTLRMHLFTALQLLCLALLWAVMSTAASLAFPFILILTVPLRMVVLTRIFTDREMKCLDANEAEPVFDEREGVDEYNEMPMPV
Chain of UniProt Q9UNL2 (Q9UNL2 whole entry, looked up): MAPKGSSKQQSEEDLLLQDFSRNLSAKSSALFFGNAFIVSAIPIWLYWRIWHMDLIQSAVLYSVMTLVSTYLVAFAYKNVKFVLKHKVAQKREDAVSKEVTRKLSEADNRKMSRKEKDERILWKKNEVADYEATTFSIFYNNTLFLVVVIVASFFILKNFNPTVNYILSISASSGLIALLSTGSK
Chain of UniProt Q9Y5L4 (Q9Y5L4 whole entry, looked up): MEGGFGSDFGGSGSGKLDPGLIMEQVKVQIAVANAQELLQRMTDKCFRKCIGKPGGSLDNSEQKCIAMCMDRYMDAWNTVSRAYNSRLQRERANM
Chain of UniProt Q7L7X3 (Q7L7X3 whole entry, looked up): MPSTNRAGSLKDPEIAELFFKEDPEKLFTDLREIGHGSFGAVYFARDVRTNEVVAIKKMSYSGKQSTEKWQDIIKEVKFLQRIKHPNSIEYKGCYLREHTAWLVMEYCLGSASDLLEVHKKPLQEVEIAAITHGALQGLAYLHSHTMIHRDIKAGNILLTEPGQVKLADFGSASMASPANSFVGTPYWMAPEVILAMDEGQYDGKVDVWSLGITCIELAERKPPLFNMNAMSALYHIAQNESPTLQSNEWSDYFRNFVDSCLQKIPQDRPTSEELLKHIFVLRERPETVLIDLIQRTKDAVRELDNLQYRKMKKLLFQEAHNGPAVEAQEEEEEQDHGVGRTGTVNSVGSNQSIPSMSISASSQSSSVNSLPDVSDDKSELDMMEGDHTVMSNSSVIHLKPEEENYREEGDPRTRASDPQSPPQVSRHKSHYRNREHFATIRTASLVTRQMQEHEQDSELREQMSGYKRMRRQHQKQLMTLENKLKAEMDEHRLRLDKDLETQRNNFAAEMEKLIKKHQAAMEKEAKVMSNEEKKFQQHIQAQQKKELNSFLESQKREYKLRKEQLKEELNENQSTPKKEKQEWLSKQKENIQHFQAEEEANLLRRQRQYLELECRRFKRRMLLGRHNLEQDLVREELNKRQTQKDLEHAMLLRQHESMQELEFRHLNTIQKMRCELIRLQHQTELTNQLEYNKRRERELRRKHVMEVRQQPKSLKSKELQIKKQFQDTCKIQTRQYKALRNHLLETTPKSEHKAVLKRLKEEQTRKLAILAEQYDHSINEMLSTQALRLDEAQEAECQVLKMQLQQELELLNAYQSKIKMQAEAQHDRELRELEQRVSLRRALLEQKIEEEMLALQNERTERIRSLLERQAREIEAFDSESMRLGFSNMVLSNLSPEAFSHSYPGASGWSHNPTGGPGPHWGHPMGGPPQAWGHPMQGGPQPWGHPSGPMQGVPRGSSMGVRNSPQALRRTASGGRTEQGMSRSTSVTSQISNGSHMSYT

| Target | log2 fold change (bafetinib) | log2 fold change [1] | log2 fold change (nilotinib) | log2 fold change [2] | log2 fold change (dasatinib) | log2 fold change [3] | log2 fold change [4] | log2 fold change [5] | log2 fold change (tipifarnib) | log2 fold change (mubritinib) | log2 fold change [6] | log2 fold change [7] | log2 fold change [8] | log2 fold change [9] | log2 fold change (entinostat) | log2 fold change (vorinostat) | log2 fold change (citarinostat) | log2 fold change (silmitasertib) | log2 fold change [10] | log2 fold change [11] |
| --- | --- | --- | --- | --- | --- | --- | --- | --- | --- | --- | --- | --- | --- | --- | --- | --- | --- | --- | --- | --- |
| TIMM13 (UniProt Q9Y5L4) | 0.086 | 0.156 | 0.018 | -0.017 | 0 | 0.035 | 0.07 | -0.003 | -0.111 | 0.005 | 0.114 | 0.031 | -0.027 | 0.012 | 0.01 | 0.031 | 0.117 | -0.016 | 0.152 | 0.107 |
| SLC4A2 (UniProt P04920) | -0.101 | -0.037 | 0.027 | -0.165 | -0.125 | 0.043 | 0.023 | -0.045 | -0.068 | 0.029 | -0.048 | -0.055 | -0.204 (active) | -0.123 | 0.028 | 0.023 | -0.072 | 0.019 | 0.016 | -0.084 |
| SULT1A1 (UniProt P50225) | -0.067 | 0.222 | -0.072 | -0.065 | -0.172 | -0.002 | 0.333 (active) | 0.353 (active) | -0.097 | -0.069 | -0.049 | 0.039 | -0.179 | 0.123 | 0.133 | 0.063 | 0.056 | -0.038 | -0.095 | 0.032 |
| TLK2 isoform 2 (UniProt Q86UE8) | -0.051 | -0.042 | 0.006 | -0.407 (active) | -0.01 | 0.007 | 0.046 | -0.033 | 0.01 | -0.001 | -0.059 | 0.049 | -0.042 | -0.037 | 0.036 | 0.1 | 0.016 | 0.034 | -0.026 | -0.052 |
| TIMM10B (UniProt Q9Y5J6) | 0.4 | -0.138 | 0.006 | -0.04 | 0.138 | -0.052 | 0.01 | 0.224 | -0.001 | 0.065 | 0.021 | 0.257 | -0.111 | -0.007 | 0.016 | -0.202 | 0.074 | 0.034 | -0.04 | 0.022 |
| TAOK1 (UniProt Q7L7X3) | -0.056 | 0.025 | 0.007 | -0.023 | -0.014 | -0.03 | 0.043 | -0.026 | 0.067 | 0.078 | -0.043 | -0.04 | -0.063 | -0.068 | -0.01 | 0.048 | 0 | -0.003 | -0.038 | -0.194 |
| SNX6 (UniProt Q9UNH7) | -0.132 | 0.138 | -0.214 | 0.012 | -0.176 | -0.47 (active) | 0.094 | 0.019 | -0.045 | 0.058 | -0.027 | -0.376 (active) | -0.403 (active) | 0.007 | 0.075 | 0.15 | 0.064 | -0.142 | -0.003 | -0.087 |
| SSR3 isoform 2 (UniProt Q9UNL2) | -0.064 | 0.034 | -0.006 | 0.029 | 0.006 | -0.047 | 0.107 | -0.167 | 0.084 | 0.049 | -0.056 | 0.18 | -0.056 | 0.369 (active) | -0.04 | 0 | 0.068 | 0 | -0.028 | -0.114 |
